Values without a mark were called inactive. Inconclusive results are not listed. Entries that show only a call come without a potency. The source made the active and inactive calls. The call rests on the fitted dose curve.
What was measured:
[1] = target: Acetylcholinesterase (Homo sapiens) (UniProt P22303); assay: Acetylcholinesterase (AChE) small molecule antagonists: colormetric cell-based qHTS assay (AID 1347395); further: nearly all actives have a fitted effect of over 30% in size; further: potency means the concentration at half of the fitted maximal effect
Chain of Acetylcholinesterase (Homo sapiens) (P22303 whole entry, looked up): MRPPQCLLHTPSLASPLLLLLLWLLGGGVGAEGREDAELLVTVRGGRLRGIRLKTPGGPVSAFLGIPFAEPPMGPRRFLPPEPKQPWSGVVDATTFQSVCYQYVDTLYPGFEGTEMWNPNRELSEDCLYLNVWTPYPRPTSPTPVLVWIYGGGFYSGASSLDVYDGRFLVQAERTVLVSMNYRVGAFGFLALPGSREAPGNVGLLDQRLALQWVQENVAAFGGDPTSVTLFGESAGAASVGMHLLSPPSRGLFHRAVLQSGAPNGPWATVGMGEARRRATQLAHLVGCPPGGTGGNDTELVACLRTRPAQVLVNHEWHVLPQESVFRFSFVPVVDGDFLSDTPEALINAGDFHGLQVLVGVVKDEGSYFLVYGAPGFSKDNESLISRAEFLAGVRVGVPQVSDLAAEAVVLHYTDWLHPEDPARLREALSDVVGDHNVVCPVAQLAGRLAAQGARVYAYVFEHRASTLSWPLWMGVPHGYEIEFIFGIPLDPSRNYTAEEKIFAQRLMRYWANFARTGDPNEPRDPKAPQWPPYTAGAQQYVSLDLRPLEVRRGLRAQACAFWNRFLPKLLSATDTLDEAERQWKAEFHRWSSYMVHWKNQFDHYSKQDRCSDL
In short: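 After overnight attachment at 37 C, SH-SY5Y cells get 30 min compound exposure; detection cocktail (acetylthiocholine, DTNB) then incubates 90 min at 37 C, and absorbance reflects AChE-generated thiocholine.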

[2] = target: Acetylcholinesterase (Homo sapiens) (UniProt P22303); assay: Acetylcholinesterase (AChE) small molecule antagonists: fluorescence cell-based qHTS assay (AID 1347398); settings: Potency: AChE activity; outcome: AChE activity; further: nearly all actives have a fitted effect of over 50% in size; further: potency means the concentration at half of the fitted maximal effect
In short: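 Using neuroblastoma SH-SY5Y cells as the enzyme source, test chemicals are preincubated 30 min at 37 C; AChE-driven acetylthiocholine cleavage is then quantified by thiocholine-dependent Thiolite Green fluorescence after 40 min at room temperature.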

[3] = target: Acetylcholinesterase (Homo sapiens) (UniProt P22303); assay: Acetylcholinesterase (AChE) small molecule antagonists: enzyme-based qHTS assay with human liver microsomes (AID 1347399); settings: Potency: qHTS inhibition; outcome: qHTS inhibition; further: nearly all actives have a fitted effect of over 60% in size
In short: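 Recombinant human AChE (50 mU/mL in the enzyme mix) and human liver microsomes (0.25 mg/mL final) were preincubated with compound and NADPH (0.25 mg/mL final) for 30 min at 37 C. Acetylthiocholine/DTNB was then added; thiocholine was read colorimetrically after 10 min at room temperature.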

[4] = target: Acetylcholinesterase (Homo sapiens) (UniProt P22303); assay: Acetylcholinesterase (AChE) small molecule antagonists: enzyme-based qHTS assay (AID 1347397); settings: Potency: AChE enzyme activity inhibition; outcome: AChE enzyme activity inhibition; further: potency means the concentration at half of the fitted maximal effect; nearly all actives have a fitted effect of over 55% in size
In short: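 Compound or DMSO vehicle was pin-transferred onto recombinant human AChE (50 mU/mL as dispensed) and left 30 min at room temperature. Acetylthiocholine with DTNB then started the reaction, read colorimetrically 10 min later.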

For `CN(C)CCOc1ccc(/C(=C(/CCCl)c2ccccc2)c2ccccc2)cc1`, the Potency [1] was “inactive”, the Potency [2] was “inactive” and the Potency [3] was “inactive”.
With `c1ccc(C[P+](c2ccccc2)(c2ccccc2)c2ccccc2)cc1` the Potency [1] was 71 µM (active), the Potency [2] was 12.6 µM (active) and the Potency [3] was “inactive”.
For `Nc1ccc2c(S(=O)(=O)O)cccc2c1S(=O)(=O)O`, the Potency [1] was “inactive”, the Potency [2] was “inactive” and the Potency [3] was “inactive”.
With `OC(C#CCN1CCCC1)(c1ccccc1)c1ccccc1` the Potency [1] was “inactive”, the Potency [2] was “inactive” and the Potency [3] was “inactive”.
For `O=C(O)c1cc(C(=O)O)c(C(=O)O)cc1C(=O)O`, the Potency [1] was “inactive”, the Potency [2] was “inactive” and the Potency [3] was “inactive”.
In the case of `CCCCCCCCCCCCCCCCC(C(=O)O)C(O)(CC(=O)O)C(=O)O` (configuration not stated), the Potency [1] is reported as “inactive”, the Potency [2] is reported as “inactive” and the Potency [3] is reported as “inactive”.
With `CCCCCC/C=C\CCCCCCCC(=O)O` the Potency [1] was “inactive”, the Potency [2] was “inactive” and the Potency [3] was “inactive”.
For `CC(=O)OCC1=C(C(=O)O)N2C(=O)[C@@H](NC(=O)Cc3cccs3)[C@H]2SC1`, the Potency [1] was “inactive”, the Potency [2] was “inactive” and the Potency [3] was “inactive”.
For `CCCCCCCCCCCCOCCOS(=O)(=O)O`, the Potency [1] was “inactive”, the Potency [2] was “inactive” and the Potency [3] was “inactive”.
For `C[Si]1(C)O[Si](C)(C)O[Si](C)(C)O1`, the Potency [1] was “inactive”, the Potency [2] was “inactive” and the Potency [3] was “inactive”.
In the case of `COC(=O)C1=C(C)NC(C)=C(C(=O)O[C@@H]2CCCN(Cc3ccccc3)C2)[C@@H]1c1cccc([N+](=O)[O-])c1`, the Potency [1] is reported as “inactive”, the Potency [2] is reported as “inactive” and the Potency [3] is reported as “inactive”.
In the case of `CCCCCCOC(=O)CCC`, the Potency [1] is reported as “inactive”, the Potency [2] is reported as “inactive” and the Potency [3] is reported as “inactive”.
In the case of `C1C2OC2C2C1C1CC2C2OC12` (configuration not stated), the Potency [1] is reported as “inactive”, the Potency [2] is reported as “inactive” and the Potency [3] is reported as “inactive”.
For `Cc1ccc(OC(=O)c2ccccc2O)cc1`, the Potency [1] was “inactive”, the Potency [2] was “inactive” and the Potency [3] was “inactive”.
In the case of `CC1CCCCN1CCCOC(=O)c1ccc(OC2CCCCC2)cc1` (configuration not stated), the Potency [1] is reported as 17.4 µM (active), the Potency [2] is reported as 12.3 µM (active) and the Potency [3] is reported as “inactive”.
`CC(=O)OCC1=C(C(=O)O)N2C(=O)[C@@H](NC(=O)CSc3ccncc3)[C@H]2SC1` was tested, and the Potency [1] was “inactive”, the Potency [2] was “inactive” and the Potency [3] was “inactive”.
For `C=C(C)C1CC=C(C)C(O)C1` (configuration not stated), the Potency [1] was “inactive”, the Potency [2] was “inactive” and the Potency [3] was “inactive”.
`CSC(=O)c1cccc2nnsc12` was tested, and the Potency [1] was 35.6 µM (active), the Potency [2] was 39.9 µM (active) and the Potency [3] was “inactive”.
In the case of `CCCCCCCCCCCCCCOS(=O)(=O)O`, the Potency [1] is reported as “inactive”, the Potency [2] is reported as “inactive” and the Potency [3] is reported as “inactive”.
In the case of `CC(C)CCCCCCCCCCCCCCC(=O)O`, the Potency [1] is reported as “inactive”, the Potency [2] is reported as “inactive” and the Potency [3] is reported as “inactive”.
Molecule `O=S(=O)(O)c1ccc2c(N=Nc3ccc(S(=O)(=O)O)c4ccccc34)c(O)c(S(=O)(=O)O)cc2c1` has an activity, negative = inhibition [1] of -0.661% [at 10.5 µM], an activity change, negative = inhibition [2] of 5.15% [at 10.5 µM] and an activity change, negative = inhibition [3] of 1.78% [at 10.5 µM].
In the case of `C=CC(=O)OCCCl`, the Potency [1] is reported as “inactive”, the Potency [2] is reported as “inactive” and the Potency [3] is reported as “inactive”.
`CCCN1C[C@H](CSC)C[C@@H]2c3cccc4[nH]cc(c34)C[C@H]21` was tested, and the Potency [1] was 5.5 µM (active), the Potency [2] was 12.3 µM (active) and the outcome [3] was “inactive”.
With `CN(C)CCCNCCCN` the Potency [1] was 35.4 µM (active), the Potency [2] was 35.4 µM (active) and the Potency [3] was “inactive”.
`COc1cc(Cl)c(OC)cc1N` was tested, and the Potency [1] was “inactive”, the Potency [2] was “inactive” and the Potency [3] was “inactive”.
For `N=C1C=CC(=C(c2ccc(N)cc2)c2ccc(N)cc2)C=C1`, the Potency [1] was “inactive”, the Potency [2] was 39.9 µM (active) and the Potency [3] was “inactive”.
In the case of `O/N=C/C=N/O`, the Potency [1] is reported as “inactive” and the Potency [3] is reported as “inactive”.
For `CCOC(=O)COc1ccc2c(c1)CC(NCC(O)c1cccc(Cl)c1)CC2` (configuration not stated), the Potency [1] was “inactive” and the Potency [3] was “inactive”.
In the case of `CCN(Cc1cccc(S(=O)(=O)O)c1)c1ccc(C(=C2C=CC(=[N+](CC)Cc3cccc(S(=O)(=O)[O-])c3)C=C2)c2ccccc2)cc1`, the Potency [1] is reported as “inactive” and the Potency [3] is reported as “inactive”.
For `Cc1ccc(NC(=O)c2ccc(CN3CCN(C)CC3)cc2)cc1Nc1nccc(-c2cccnc2)n1`, the Potency [1] was “inactive” and the Potency [3] was “inactive”.
For `CCOc1ccc(N)c([N+](=O)[O-])c1`, the Potency [1] was “inactive” and the Potency [3] was “inactive”.
For `O=C(O)c1cc(-c2ccc(F)cc2F)ccc1O`, the Potency [1] was “inactive” and the Potency [3] was “inactive”.
`CN1C[C@H]2c3ccccc3Oc3ccc(Cl)cc3[C@@H]2C1` was tested, and the Potency [1] was “inactive” and the Potency [3] was “inactive”.
With `CCCCC/C=C\C/C=C\CCCCCCCC(=O)NC(C)c1ccccc1` (configuration not stated) the Potency [1] was “inactive”, the Potency [2] was “inactive” and the Potency [3] was “inactive”.
In the case of `Cc1ccc2c(c1)OCC(=O)CO2`, the Potency [1] is reported as 35.6 µM (active) and the Potency [3] is reported as “inactive”.
With `CCc1nn(CCCN2CCN(c3cccc(Cl)c3)CC2)c(=O)n1CCOc1ccccc1` the Potency [1] was “inactive” and the Potency [3] was “inactive”.
In the case of `OC1(c2ccccc2)CCNCC1`, the Potency [1] is reported as “inactive” and the Potency [3] is reported as “inactive”.
With `CC/C(=C(/c1ccc(O)cc1)c1ccc(OCCN(C)C)cc1)c1ccccc1` the Potency [1] was 41.7 µM (active) and the Potency [3] was “inactive”.
For `CC(C)OC(=O)c1ccccc1C(=O)OC(C)C`, the Potency [1] was “inactive” and the Potency [3] was “inactive”.
In the case of `[Cl][Pt-2]([Cl])([Cl])[Cl]`, the Potency [4] is reported as 17.9 µM (active) and the Potency [2] is reported as 35.7 µM (active).
